From PubChem BioAssay
TGFb SMAD3 inh – qHTS for Inhibitors of TGF-b; 410,000 tested, 1.2% active; Potency, µM (doses to about 46.1 µM), usual class: inhibitors; AID 588855, 2011; HepG2 CAGA-GFP TGF-b/SMAD3 reporter, GFP fluorescence, 18 h; TGF-beta stimulated, 500 pg/mL final; also: nearly all actives have a fitted effect of over 65% in size
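HEPG2 CAGA-GFP, 1000 cells/well; 2 h settle, 37 C; cpd via pin tool; TGF-b 500 pg/mL final; 18 h, 37 C; GFP imaging ex488/em500-530; %Activity normalised to -TGF-b and +DMSO controls; CRC fit, curve class.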
HepG2 viability – qHTS for Inhibitors of TGF-b: Cytotox Counterscreen. HepG2 CAGA-GFP viability, ATP luminescence, 18 h. Potency, µM (doses to about 46.1 µM), most hits filed as cytotoxic. 410,000 tested, 0.76% active
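CellTiter-Glo luminescence gave cytotoxicity after 18 hours at 37 degrees C. The cells were HepG2 CAGA-GFP in 1% FBS DMEM, stimulated with 500 pg/mL TGF-beta after compound addition. %Activity was normalised to no-cell wells (complete cell-killing) and DMSO (no toxicity), and curves were fitted and classified.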
IL-1B inflam inh – qHTS for Inhibitors of Inflammasome Signaling: IL-1-beta AlphaLISA Primary Screen; THP-1 LPS/ATP IL-1B secretion, AlphaLISA, 16 h; hits give low values; activity change, % at 57.5 µM; 360,000 tested, 4.7% active; AID 743279, 2014; in the data active = activity change below about -50%; inconclusive = mostly about -30% to -49%
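Secreted IL-1B measured by AlphaLISA bead assay after 16 h compound exposure of THP-1 cells; compounds (final up to 57.5 uM) added 1 h before LPS (250 ng/mL) and ATP (1.25 mM) stimulation; lower signal means less secretion.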
DT40 TDP1 CPT – qHTS for Inhibitors of human tyrosyl-DNA phosphodiesterase 1 (TDP1): qHTS in cells in presence of CPT; 420,000 tested, 12% active; chicken DT40 Tdp1-/-;hTDP1 cells + 20 nM CPT, ATP luminescence, 48 h; Potency, µM (series often up to 46.2 µM), hits mostly inhibitors; also: nearly all actives have a fitted effect of over 55% in size
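Chicken DT40 Tdp1-/- cells stably complemented with human TDP1 were seeded at 400 cells/well in medium containing 20 nM camptothecin, exposed to pin-transferred compounds, and grown at 37 °C for at least 48 hr. Viability was read as ATP luminescence.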
TDP1 inh – qHTS Assay for Inhibitors of Tyrosyl-DNA Phosphodiesterase (TDP1). Potency, µM (top dose mostly 130 µM), usual class: inhibitors. recombinant TDP1, AlphaScreen DNA substrate cleavage. 350,000 tested, 0.28% active. Tyrosyl-DNA phosphodiesterase 1 (Homo sapiens), Q9NUW8; also: nearly all actives have a fitted effect of over 40% in size
Target sequence (Q9NUW8 whole entry, looked up): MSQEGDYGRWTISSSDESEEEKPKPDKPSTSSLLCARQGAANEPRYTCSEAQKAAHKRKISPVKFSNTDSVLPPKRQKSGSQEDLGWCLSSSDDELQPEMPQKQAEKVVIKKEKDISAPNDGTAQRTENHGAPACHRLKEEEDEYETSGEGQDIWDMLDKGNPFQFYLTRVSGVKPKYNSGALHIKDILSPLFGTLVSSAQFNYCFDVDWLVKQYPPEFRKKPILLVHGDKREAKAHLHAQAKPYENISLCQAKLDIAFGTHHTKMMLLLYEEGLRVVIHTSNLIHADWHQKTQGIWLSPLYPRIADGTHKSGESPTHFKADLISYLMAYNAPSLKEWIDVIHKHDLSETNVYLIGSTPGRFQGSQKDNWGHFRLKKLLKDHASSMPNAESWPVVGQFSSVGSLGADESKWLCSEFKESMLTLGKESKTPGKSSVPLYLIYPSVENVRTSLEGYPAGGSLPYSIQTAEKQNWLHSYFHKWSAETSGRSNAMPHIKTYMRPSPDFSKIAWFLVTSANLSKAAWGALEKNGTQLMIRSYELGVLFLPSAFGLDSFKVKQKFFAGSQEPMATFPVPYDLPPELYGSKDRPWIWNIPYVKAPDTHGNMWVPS
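AlphaScreen read-out: signal falls as enzyme removes the 3' tyrosine-FITC from a 5'-biotinylated DNA oligo (15 nM, 5 min, RT). Enzyme was E. coli-made recombinant Tdp1 at 1 nM, exposed to compound for 15 min beforehand; beads 10 ug/ml, 10 min.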
DT40 TDP1 no CPT – qHTS for Inhibitors of human tyrosyl-DNA phosphodiesterase 1 (TDP1): qHTS in cells in absence of CPT | DT40 Tdp1-/- hTDP1 cells, no CPT, ATP luminescence, 48 h | 420,000 tested, 15% active | Potency, µM (highest dose often 46.2 µM), hits mostly inhibitors | AID 686978, 2013; also: nearly all actives have a fitted effect of over 55% in size
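Compound effects on proliferation are scored in DT40 Tdp1-/-;hTDP1 cells in the absence of CPT. ATP levels (CellTiter-Glo luminescence) are recorded after a ≥48 hr, 37 °C incubation.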
Hits are given with their value; . = inactive; ? = inconclusive; / = not tested or not shown; [ ] = dose if it differs, or a comment. Most compounds without a hit are left out; they make up all but 19% or so of the library. Unless noted, calls follow the shape of the dose curve; as a rule, active = well fitted curve in the direction sought with a large enough effect; inconclusive = small, poorly fitted or top-dose-only effect, or another doubt; inactive = no such curve, though single readings can be large; an effect the other way counts as inactive or inconclusive.

SMILES | TGFb SMAD3 inh | HepG2 viability | IL-1B inflam inh | DT40 TDP1 CPT | TDP1 inh | DT40 TDP1 no CPT
O=c1[nH]c(-c2ccccn2)nc2sc(-c3ccccc3)cc12 | ? | . | -102 | 2.3µM | . | 2.1µM
CC(=O)c1ccc(/C=C/c2nc3ccccc3n2C)o1 | . | . | . | ? | . | ?
COc1ccc(-n2c(=O)c3ccc(C(=O)NCc4ccc(C)cc4)cc3n(CC(=O)Nc3ccc(C)cc3)c2=O)cc1 | . | . | / | ? | . | 21µM
Cc1cc(=O)[nH]c(SCC(=O)Nc2cccc(C(F)(F)F)c2)n1 | . | . | . | ? | . | ?
CCc1nnc(NC(=O)CCC(=O)N2CCN(Cc3ccc(Cl)cc3)CC2)s1 | . | . | . | 18.4µM | . | 23.1µM
CCOc1cc(-c2c(C#N)c(N)nc3c2CCc2ccccc2-3)ccc1O | ? | 13µM | . | 18µM | . | 15µM
Brc1ccc2ncnc(Nc3ccc(N4CCOCC4)cc3)c2c1 | . | . | . | 12µM | . | 9.2µM
Nc1ncc(Br)cc1S(=O)(=O)NCCC(=O)NCCc1ccc(Cl)cc1 | . | . | . | . | . | .
COc1ccccc1N(CC(=O)Nc1cccc(C(F)(F)F)c1)S(C)(=O)=O | . | . | . | . | . | .
Cn1c(Cc2ccccc2)[n+](C)c2ccccc21 | . | . | . | ? | . | 15µM
CCOC(=O)c1c(C)n(-c2ccc(C)cc2)c2ccc(OCC(O)CNCC3CCCO3)cc12 (stereo not drawn) | ? | . | -54 | 16µM | . | 18µM
COCC1CCCN(Cc2ccc3c(c2)CN(C(=O)c2cnn(C(C)C)c2)CCO3)C1 (stereo not drawn) | / | / | / | .[9.04 µM] | / | .
COc1ccc(C(=O)NCC(c2ccc(N(C)C)cc2)N2CCc3ccccc32)cc1 (stereo not drawn) | . | . | / | 7.3µM | . | 8.2µM
CC1CCN(C(=O)c2ccc(CSc3nc4ccncc4n3Cc3ccc(F)cc3)cc2)CC1 | ? | . | . | 23µM | . | ?
CC(=O)N1CCCc2cc(S(=O)(=O)N3CCC(C(=O)NCc4ccccc4)CC3)ccc21 | . | . | / | ? | . | ?
COc1cccc(NC(=O)c2ccc(S(=O)(=O)N3CCCC3)cc2)c1 | . | . | ? | . | .[0.0935 µM] | .
COc1ccc(CCNC(=O)c2ccc3c(c2)N(Cc2ccc(F)cc2)C(=O)c2ccccc2S3(=O)=O)cc1OC | / | . | / | ? | . | 12µM
COc1ccc(S(=O)(=O)N(CC(=O)Nc2cccc(C(F)(F)F)c2)c2ccc(C)cc2)cc1 | . | . | / | ? | / | 23µM
COc1cccc(CNCCSc2nnnn2-c2ccccc2)c1OC | . | . | / | ? | . | 23µM
COc1cc2ccccc2cc1C(=O)Nc1ccc2oc(-c3cc(Br)ccc3Cl)nc2c1 | . | . | / | ? | .[12.3 µM] | .
COc1ccc(Cl)cc1NC(=O)CN(C)C(=O)c1cn(-c2ccccc2)nc1-c1cccnc1 | . | . | -91 | 18µM | .[0.505 µM] | ?
COc1ccc(SCCN2CC[C@@H](O)CCC2=O)cc1 | . | . | . | ? | . | .
CCn1c(=O)c2cc(C(=O)Nc3ccccc3OC)sc2c2ccccc21 | . | . | . | 15µM | / | 21µM
CSc1nccc(-c2cc(Cl)c3c(c2)CC(CNC(=O)c2ccc(C)nc2)O3)n1 (stereo not drawn) | / | / | / | . | / | .
O=C(NCc1cccnc1)C(=O)Nc1nc(C23CC4CC(CC(C4)C2)C3)cs1 | . | . | . | ? | / | 16µM
